IP6K1 inh – IP6K1 kinase inhibition. Q92551. IP6K1 kinase, ADP-Glo luminescence, 2 h; active compounds read low. activity change, % (series mostly up to about 58 µM). 0.81% of 140,000 active. AID 1645851; in the data active = activity change below about -25%; also: % is scaled to controls: 0 for no effect and ±100 for the full control effect
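ADP-Glo luminescence measures ADP made by human IP6K1 during a 2 h RT reaction with ATP/IP6 (mix at 1.3 mM/130 uM); top library doses 57.5 and 19.1 uM final.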
KDM5B inh – KDM5B demethylase inhibition | 2.6% of 220,000 active | Q9UGL1 | Potency, µM (doses to about 57.7 µM), hits mostly inhibitors | KDM5B demethylase, FDH-coupled NADH fluorescence (FDH is formaldehyde dehydrogenase) | AID 1347165; also: potency is read from the fitted curve at half-maximal effect; 0% is about no effect; nearly all actives have a fitted effect of over 70% in size
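Compound dilutions met 200 nM (final) KDM5BΔAP for 10 min at room temperature before substrate addition. The substrate mix held 12.5 µM H3K4me3 with cofactors 25 µM α-ketoglutarate and 50 µM Fe²⁺. NADH signal gain over 30 min defined activity.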
HEK293 viab – reduces viability of HEK-293 SNCA reporter cells; HEK-293-SNCA-luc viability, GF-AFC fluorescence, 24 h; Potency, µM (top dose mostly 57.1 µM), without a hit: at the top dose activity change, negative = cytotoxicity, usual class: cytotoxic; 0.12% of 150,000 active;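 also: potency is read from the fitted curve at half-maximal effect; 0% = DMSO-treated cells and -100% = medium-only wells without cells; nearly all actives have a fitted effect of over 30% in size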
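Cytotoxicity counterscreen: after 24 h compound treatment of genome-edited SNCA-luciferase HEK-293 cells, live-cell protease substrate GF-AFC read by fluorescence after 30 min; activity scaled between DMSO (0%) and medium-only (-100%), curves Hill-fitted.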
SNCA expr inh – inhibitors of alpha-synuclein (SNCA) gene expression; Potency, µM (top dose mostly 57.2 µM), for the others: at the highest dose activity change, negative = inhibition, most hits filed as inhibitors; HEK-293 SNCA-luciferase knock-in, luminescence, 24 h; AID 1671194; 0.17% of 140,000 active;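 also: potency is read from the fitted curve at half-maximal effect; plate controls were DMSO cells for no effect and cell-free wells for full effect; nearly all actives have a fitted effect of over 45% in size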
Active calls of the source: *; i = inactive; ? = inconclusive; . = no result given; [ ] = dose if it differs, or a comment. The list is not random: actives were taken first. Their share in the collection is about 2.8%. Unless noted, calls follow the shape of the dose curve; as a rule, active = well fitted curve in the direction sought with a large enough effect; inconclusive = small, poorly fitted or top-dose-only effect, or another doubt; inactive = no such curve, though single readings can be large; an effect the other way counts as inactive or inconclusive.

SMILES | IP6K1 inh | KDM5B inh | HEK293 viab | SNCA expr inh
CC(C)NC(=O)c1nc(-c2cccc(F)c2)c2cnccn12 | 13 | 32µM* | ? | -12%[87.6 µM]
CCc1noc(-c2cccn3c(CNC(=O)c4ccoc4)nnc23)n1 | 2 | 14µM* | -3% | -30%
CCSc1ncc(-c2c(-c3ccccc3)ncn2CC[C@@H](C)CO)cn1 | 10 | 14µM* | -23% | 0%
Cc1noc(-c2cccn3c(CNC(=O)c4cc(F)cc(F)c4)nnc23)n1 | 0 | ? | -1% | -19%
COc1ccc(Cl)cc1-c1ccc2c(c1)C(=O)N1CCN(C(=O)c3ccccc3)C[C@@H]1C(=O)N2 | -4 | 22µM* | -11% | ?
O=C(Cc1ccsc1)NCc1nnc2ccc(-c3ccc(Cl)cc3)nn12 | 41 | 25µM* | -3% | 5%
COCC(=O)Nc1ccc(-c2noc([C@@H]3CCCN3Cc3ccc(F)cc3)n2)cn1 | 7 | i | -12%[87.6 µM] | 0%[87.6 µM]
CCCc1nnc([C@H]2CCN(Cc3ncc[nH]3)C2)o1 | 1 | ? | 2%[87.6 µM] | 19%[87.6 µM]
O=c1ccc(N2CCC(NS(=O)(=O)c3ccccc3Cl)CC2)nn1CC1CC1 | -3 | ? | ? | ?
COc1c/c(=C2\C=c3ccccc3=N2)[nH]/c1=C\c1[nH]c(C)cc1C | -12 | . | 4.7µM* | .
CN(Cc1ccc(CN2CCCC(O)(CO)C2)o1)S(C)(=O)=O (configuration not stated) | 4 | i | -2% | 4%
O=C(C1CC1)N1CCCC(c2nn(-c3ccccn3)c(=O)[nH]2)C1 (configuration not stated) | -2 | . | 13%[87.6 µM] | 25%[87.6 µM]
O=C(Cc1ccc(Cl)cc1)N1CCN(c2ccccc2O)CC1 | . | i | . | .
O=C(NCC1CCN(c2cc(-c3ccccc3)[nH]n2)CC1)c1ccc[nH]c1=O | 8 | 32µM* | -6% | 3%
N#Cc1cccc(-c2cn3c(n2)N(C(=O)c2ccsc2)CCC3)c1 | 10 | 18µM* | 3% | 85%
CC(NC(=O)COc1ccccc1)C(=O)N1CCN(c2ccc(F)cc2)CC1 (configuration not stated) | . | i | . | .
O=C(c1cc(-c2cccc(C(F)(F)F)c2)c2cccn2n1)N1CCOCC1 | 2 | . | -11% | ?
COc1ccccc1-c1ncc2c(n1)OCCN(Cc1ccc(F)cc1F)C2=O | 9 | 35µM* | 3%[87.6 µM] | 15%[87.6 µM]
CCOc1ccc(CC(=O)NCCS(=O)(=O)N2CCN(c3ccccc3OC)CC2)cc1 | 3 | i | -3% | -14%
Cc1ncccc1C(=O)N[C@@H]1CN(c2ncccn2)C[C@H]1CO | 2 | 20µM* | 8% | -6%
Cc1ccc(S(=O)(=O)N/N=C/c2sccc2C)cc1[N+](=O)[O-] | . | i | . | .
Cc1ccc(Cn2c(CNS(=O)(=O)c3ccc(F)c(Cl)c3)nc3cccnc32)cc1 | 35 | i | -16% | ?
CCc1noc(-c2ccn3c(CNC(=O)c4cccnc4)nnc3c2)n1 | 27 | 28µM* | -9% | 5%
Cc1cn2nc(C(=O)N3CCOCC3)cc2c(N(C)Cc2ccccc2)n1 | 0 | ? | -2% | -18%
CC(C)=CCC1(CO)CCCN(Cc2[nH]c3ccc(F)cc3c2C)C1 (configuration not stated) | 1 | i | ? | -21%
SMILES | IP6K1 inh | KDM5B inh | HEK293 viab | SNCA expr inh
O=C(C1CCCCC1)N1CCC2(CC1)NCc1ccccc1NC2=O | 6 | i | -1% | 10%
Cc1ccc(C(=O)N2CCC(N3CCCCCC3=O)CC2)cc1 | 21 | 35µM* | -4%[87.6 µM] | -17%[87.6 µM]
COc1ccc(-n2c(=O)c(C(=O)NC(C)C)nc3cccnc32)cc1 | 13 | . | 9% | 15%
CN(Cc1ccccc1)c1ccc2cc(S(=O)(=O)N3CCCCC3)ccc2n1 | -1 | i | 3% | 25µM*
Cc1ccc(C(=O)N2CCCC2C(=O)N2CCC(c3ccccc3)CC2)cc1 (configuration not stated) | -7 | . | -20% | 1%
COc1ccc(-c2cc3c(=O)n(CCNC(=O)c4ccc(C)c(F)c4)ccn3n2)cc1 | -9 | ? | -4% | 109%
O=C1COc2ccc(-c3ccc4c(c3)OCO4)nc2CN1Cc1ccc(F)cc1 | -1 | 35µM* | -9%[87.6 µM] | -5%[87.6 µM]
O=C(Cc1c[nH]c2ncc(-c3ccccc3)cc12)NC1CC1 | -17 | ? | -9%[87.6 µM] | -22%[87.6 µM]
NC(=O)c1cc2c(nc1N1CCC3(CCCN(CC4CCC4)C3)C1)CCC2 (configuration not stated) | 20 | 25µM* | -5% | -13%
CC1(COc2cccnc2)COc2ccc(C(=O)NCC3CCOCC3)cc2N1 (configuration not stated) | 1 | 35µM* | 8%[87.6 µM] | -8%[87.6 µM]
Cc1ccc(C(=O)NCc2nnc3cc(-c4nc(C5CC5)no4)ccn23)cc1F | -3 | ? | ? | ?
COc1ccc(Cl)cc1-c1ccc2c(c1)C(=O)N1CCN(C(=O)c3cccs3)C[C@@H]1C(=O)N2 | 21 | 28µM* | -6% | -18%
CO[C@H]1[C@H](NC(=O)c2cc(=O)[nH]c(=O)[nH]2)c2ccccc2C12CCNCC2 | 2 | i | 1% | -8%
O=C1CCN(C(=O)C2CCN(C(=O)c3ccncc3)CC2)CCCCCCN1 | -1 | i | 10% | 28%
O=C(NC1CC(=O)N(c2ccc(F)cc2)C1)C(c1ccccc1)c1ccccc1 (configuration not stated) | 50 | i | 5% | 0%
COc1ccc(CN2C(=O)O[C@@H]3CN(c4ccnc(SC)n4)C[C@@H]32)cc1OC | 1 | i | -6% | 18%
Cc1ccc(-n2nc(-c3c(C)nc4scc(CC(=O)Nc5ccc(F)cc5)n4c3=O)cc2C)cc1 | 6 | 28µM* | -20% | -9%
CCCNC(=O)N1CCC(N2C(=O)C(OC)C23CCOCC3)CC1 (configuration not stated) | -8 | i | 7% | 14%
CCN(Cc1nc(-c2ccc(OC)c(OC)c2)no1)C(=O)Nc1ccc(C)cc1 | . | i | . | .
COCCn1cnc2ccc(-c3cccc(C)c3)nc2c1=O | 5 | 40µM* | 6%[87.6 µM] | -7%[87.6 µM]
COc1ccc2[nH]c(=O)c(CCC(=O)NCCCN3CCCC(C)C3)cc2c1 (configuration not stated) | 30 | 32µM* | 3% | ?
O=C(O)c1cnc(NCc2cccnc2)nc1-c1ccc(Cl)cc1 | -11 | 32µM* | 3% | 3%
COc1ccc(C(=O)NCC(=O)N2CCN(c3ccccn3)CC2)c(C)c1 | 7 | 22µM* | -6% | -15%
Cc1cccc(OCC2(CNC(=O)c3cc(C)nn3C)C[C@@H](O)[C@@H](O)C2)n1 (some centres not stated) | 11 | 32µM* | -9%[87.6 µM] | 26%[87.6 µM]
CCC(CC)NC(=O)c1ccc2nccn2c1 | 29 | . | 0%[87.6 µM] | 6%[87.6 µM]
